Results filed as inconclusive are left out. Entries that show only a call come without a potency. Activity calls are given as the source filed them. The call rests on the fitted dose curve; in most records, active means well fitted inhibition curve with a large enough effect in the repeat runs; inconclusive means weak or mixed curves; inactive means no such curve, though single readings can be large or run the other way.
Potency means the concentration at half of the fitted maximal effect.

Sequence of Cytochrome P450 2C19 (Homo sapiens) (P33261 whole entry, looked up): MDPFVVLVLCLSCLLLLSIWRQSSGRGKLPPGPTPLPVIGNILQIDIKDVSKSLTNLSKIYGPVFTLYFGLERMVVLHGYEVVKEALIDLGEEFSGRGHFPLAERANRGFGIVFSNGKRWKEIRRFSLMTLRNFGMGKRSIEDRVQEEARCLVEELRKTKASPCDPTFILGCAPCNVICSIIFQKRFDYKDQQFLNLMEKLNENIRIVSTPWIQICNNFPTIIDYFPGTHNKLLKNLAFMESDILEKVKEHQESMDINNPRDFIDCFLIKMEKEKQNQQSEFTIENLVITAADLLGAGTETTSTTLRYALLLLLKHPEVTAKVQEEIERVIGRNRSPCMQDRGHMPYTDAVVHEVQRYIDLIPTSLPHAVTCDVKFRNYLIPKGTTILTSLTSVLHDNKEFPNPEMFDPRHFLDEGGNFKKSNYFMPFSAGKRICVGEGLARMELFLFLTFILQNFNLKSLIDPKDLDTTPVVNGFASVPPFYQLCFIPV

This test addresses Cytochrome P450 2C19 (Homo sapiens) (UniProt P33261). Kind of test: Cytochrome P450 Family 2 Subfamily C Member 19 (CYP2C19) small molecule antagonists: luciferase reporter qHTS assay (AID 1671197). Further: nearly all actives have a fitted effect of over 65% in size. Conditions: P450-Glo CYP2C19 enzyme, luciferin luminescence, 1 h; series mostly up to 115 µM. An excerpt:
National Center for Advancing Translational Sciences [NCATS]
U.S. Environmental Protection Agency [EPA]
National Institutes of Environmental Health Sciences [NIEHS]
National Toxicology Program [NTP]
U.S. Food and Drug Administration [FDA]
Cytochrome P450 (CYP) enzymes are membrane-bound hemeproteins that play a key role in metabolism of drugs and xenobiotics. Evaluation of the effect of chemicals on CYP isozymes is useful to minimize the adverse drug reactions and toxicities in drug development process. Tox21 chemicals were tested for their effect on CYP enzyme activities by using P450-Glo (TM) screening systems (Promega Corporation, Madison, WI). These systems provide a luminescent method containing proluciferin substrates and are converted to luciferin products by CYP isozymes. The luciferin products formed are detected with a luciferin detection reagent, and the amount of light produced is proportional to CYP activity. P450-Glo (TM) CYP2C19 screening system (Catalog. No. V9880) was used to detect the compounds that interfere in CYP2C19 activity. The positive control compound used for CYP2C19 assay is ketoconazole (Sigma-Aldrich, St. Louis, MO).
Tox21 Assay Protocol Summary:
Two ul of enzyme-substrate mix was dispensed into medium binding white/solid 1536-well plates (Greiner Bio-One North America Inc., Monroe, NC) using a BioRaptr Flying Reagent Dispenser (FRD, Beckman Coulter, Brea, CA). Compounds dissolved in DMSO and positive control (ketoconazole) were transferred to the assay plates at 23 nl using a Pintool station (Wako, San Diego, CA). The assay plates were incubated at room temperature for 10 min. Then 2 ul of NADPH regeneration solution was added to each well of the assay plates using an FRD and incubated at 37C for 1 h. The reaction was stopped by adding 4 ul of detection reagent using an FRD and after 20 min incubation at room temperature the luminescence signal was measured using a ViewLux plate reader (Perkin Elmer, Shelton, CT). Data were expressed as relative luminescence units.
On to `CCC1(C)NC(=O)NC1=O` (stereo not given), for which the Potency result was “inactive”.

For `OCCN(CCO)CCN(CCO)CCO`, the Potency entry is “inactive”.

With `CC(=O)OC(C)OC(C)=O`, the Potency entry was “inactive”.

Take `COC(=O)N[C@H](C(=O)N[C@@H](Cc1ccccc1)[C@@H](O)CN(Cc1ccc(-c2ccccn2)cc1)NC(=O)[C@@H](NC(=O)OC)C(C)(C)C)C(C)(C)C`: the Potency was 34.7 µM (active).

For `COc1cc(Cl)ccc1Cl`, the Potency result was “inactive”.

As to `CCCCCCCCCCCCOCCOS(=O)(=O)O`, the Potency was 79.6 µM (active).

Take `CCc1cc2cc(OC)c(OC)cc2c(Cc2ccccc2)n1`: the Potency is 17.4 µM (active).

In the case of `COc1ccccc1N1CCN(CCCNc2cc(=O)n(C)c(=O)n2C)CC1`, the Potency result was “inactive”.

In the case of `O=[N+]([O-])c1nccn1CO[C@@H](CO)[C@H](O)CO`, the Potency result was “inactive”.

As for `CCC(=O)Nc1ccc(O)cc1`, the Potency result was “inactive”.

With `CCCCCCCCCC#N`, the Potency result was “inactive”.

Consider `CC(C)(C)C1CCCCC1=O` (stereo not given), for which the Potency result is “inactive”.

Take `CC(C)CC(=O)OCc1ccccc1`: the Potency entry was “inactive”.

As for `NC(=O)NS(=O)(=O)c1ccc(Cl)cc1`, the Potency entry was “inactive”.

On to `OCc1c2ccccc2cc2ccccc12`, for which the Potency was 35.7 µM (active).

Turning to `CCCCNc1ccc(C(=O)OCCN(CC)CC)cc1`, the Potency entry is “inactive”.

`COC(=O)c1ccc(OC)cc1`: the Potency entry is “inactive”.

Regarding `CN(CCCN1c2ccccc2CCc2ccccc21)CC(=O)c1ccc(Cl)cc1`, the Potency was 3.47 µM (active).

Consider `CO[C@@]1(NC(=O)CSCC#N)C(=O)N2C(C(=O)O)=C(CSc3nnnn3C)CS[C@@H]21`, for which the Potency entry was “inactive”.

On to `CCCCCCCCOC(=O)CCCCCCCCC(=O)OCCCCCCCC`, for which the Potency entry was “inactive”.

Turning to `O=C1CCCCC1C1CCCCC1` (stereo not given), the Potency entry is “inactive”.

On to `CNCCC(Oc1ccccc1OC)c1ccccc1` (stereo not given), for which the Potency result is “inactive”.

Regarding `CCN(O)CC`, the Potency result was “inactive”.

With `COc1ccc2nc(NC(=O)Nc3ccccc3)sc2c1`, the Potency is 21.9 µM (active).

Regarding `CC(C)=CCC[C@](C)(O)[C@@H]1CC=C(C)CC1`, the Potency was 5.03 µM (active).

On to `CCC(=O)O[C@]1(C(=O)SCF)[C@H](C)C[C@H]2[C@@H]3C[C@H](F)C4=CC(=O)C=C[C@]4(C)[C@@]3(F)[C@@H](O)C[C@@]21C`, for which the Potency entry is “inactive”.

As to `CCCC1CCC(=O)O1` (stereo not given), the Potency entry is “inactive”.

With `O=C1N(c2ccccc2)c2ccccc2C1(Cc1ccncc1)Cc1ccncc1`, the Potency was 2.45 µM (active).

On to `CC1=NN(c2cc(Cl)c(S(=O)(=O)O)cc2Cl)C(=O)C1N=Nc1ccc(S(=O)(=O)O)cc1` (stereo not given), for which the Potency result is “inactive”.

Regarding `CCOC(=O)c1ccccc1O`, the Potency result was “inactive”.

As for `C=CC1CO1` (stereo not given), the Potency entry is “inactive”.

For the compound `CN1[C@@H]2CC[C@H]1CC(OC(=O)c1c[nH]c3ccccc13)C2` (stereo not given in full), the Potency entry is “inactive”.

Consider `Cc1nc(N)nc(N)c1-c1ccc(Cl)c(Cl)c1`, for which the Potency entry is “inactive”.

Take `CCN(CCCc1ccccc1)CCCc1ccccc1`: the Potency is 6.92 µM (active).

For the compound `O=C1Nc2ccc([N+](=O)[O-])cc2C1=O`, the Potency is 5.63 µM (active).

Consider `OCC(CBr)(CBr)CBr`, for which the Potency result is “inactive”.

Regarding `OCc1ccccc1O`, the Potency result is “inactive”.

For `Cc1cc(NS(=O)(=O)c2ccc(N)cc2)nc(C)n1`, the Potency entry was “inactive”.

With `Nc1ccc(Oc2ccc(N)c(N)c2)cc1`, the Potency is 20 µM (active).

Consider `CCCCC(CC)COC(=O)COc1cc(Cl)c(Cl)cc1Cl` (stereo not given), for which the Potency was 7.1 µM (active).

The values are drawn from PubChem BioAssay (Tox21).
